Test systems include SK-MEL-2 melanoma; EKVX NSCLC; UO-31 renal; TK-10 renal; ACHN renal; CAKI-1 renal; A498 renal; CCRF-CEM leukemia; MOLT-4 leukemia; SR leukemia; RPMI-8226 leukemia; OVCAR-8 ovarian; OVCAR-5 ovarian; OVCAR-4 ovarian; SK-OV-3 ovarian; IGROV1 ovarian; OVCAR-3 ovarian; HS 578T breast; SN12C renal; NCI/ADR-RES ovarian.
What all share (test): NCI-60 one-dose screen, 48 h (100 = growth as untreated, 0 = no growth, -100 = all killed)
Holding throughout (conditions): 10 µM unless noted

This passage reports growth results from PubChem BioAssay (NCI).

About 83,000 compounds went through this panel and 20% of them were active in at least one assay; those are over-represented in the sample as a whole.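 Plates (96-well) were seeded with cells, treated with compound at one concentration, and incubated for 48 hours before percent growth was determined.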 A number with no mark means an inactive call. Active and inactive are the calls of the source. The calls were made as follows: active = growth percent below 10; inactive = the rest.

Take `NC(=NC1C2CC3CC(C2)CC1C3)Nc1ccc(I)cc1` (centres undefined): the growth in the test with SK-MEL-2 melanoma was 50.3%; with EKVX NSCLC, 32.2%; with UO-31 renal it was 18.6%; with TK-10 renal, 43.5%; in the test with ACHN renal it was 7.41% (active); with CAKI-1 renal, 18%. For the same molecule, the growth was -12.5% (active) in the test with A498 renal; 8.16% (active) in the test on CCRF-CEM leukemia; 5.63% (active) in the test on MOLT-4 leukemia; -10.1% (active) in the test with SR leukemia; 20.6% with RPMI-8226 leukemia; 70.1% with OVCAR-8 ovarian. Further, the growth was 38.9% in the test on OVCAR-5 ovarian; 20.2% in the test on OVCAR-4 ovarian; 77.6% in the test with SK-OV-3 ovarian; 4.42% (active) with IGROV1 ovarian; 53.9% in the test with OVCAR-3 ovarian; 33% with HS 578T breast.

As for `O=S(=O)(Nc1ccc(OC(F)F)cc1)c1ccc(-c2cnc(C3CC3)o2)cc1`, the growth in the test on SK-MEL-2 melanoma is 63.9%; in the test with EKVX NSCLC it was 61.7%; in the test with SN12C renal it was 77.5%; with UO-31 renal, 60.2%; in the test with ACHN renal, 79.4%; in the test on CAKI-1 renal it was 47.2%. Further, the growth in the test with A498 renal is 16.9%; with CCRF-CEM leukemia it was 66.8%; in the test with MOLT-4 leukemia, 50.1%; with RPMI-8226 leukemia it was 52.8%; in the test on OVCAR-8 ovarian, 78.4%; in the test on OVCAR-5 ovarian, 97.5%. Moreover, the growth was 52.3% in the test on OVCAR-4 ovarian; 83.4% in the test with SK-OV-3 ovarian; 64.8% with IGROV1 ovarian; 71.5% with OVCAR-3 ovarian; 75.5% with HS 578T breast.

For the molecule `Cc1oc(-c2ccc(Cl)cc2Cl)cc1C(=O)Nc1nccs1`, the growth in the test with SK-MEL-2 melanoma was 102%; with EKVX NSCLC, 70.7%; in the test on SN12C renal, 78.3%; with UO-31 renal, 82%; in the test with ACHN renal it was 62.5%; in the test on CAKI-1 renal it was 78.1%. Besides, the growth with A498 renal is 102%; in the test with CCRF-CEM leukemia, 89%; in the test with MOLT-4 leukemia, 94%; in the test with RPMI-8226 leukemia it was 98.4%; in the test with OVCAR-8 ovarian, 80%; in the test with OVCAR-5 ovarian it was 83.1%. In addition, the growth in the test on OVCAR-4 ovarian is 7.78% (active); with SK-OV-3 ovarian, 89.8%; with IGROV1 ovarian, 81.6%; with OVCAR-3 ovarian, 101%; in the test with HS 578T breast, 77.1%.

Regarding `CCOc1ccc(C(C)=O)cc1NC(=O)c1cccc(-c2nnn(CC)n2)c1`, the growth in the test with SK-MEL-2 melanoma is -5.73% (active); in the test on EKVX NSCLC, 54.5%; in the test on UO-31 renal, 38.4%; with TK-10 renal, 64.4%; in the test with ACHN renal, 50.8%; with CAKI-1 renal, 33.1%. For the same molecule, the growth in the test on A498 renal is -6.01% (active); in the test on CCRF-CEM leukemia, 11.9%; in the test with MOLT-4 leukemia, 27.8%; in the test with SR leukemia it was 10.2%; with RPMI-8226 leukemia, 22.4%; in the test on OVCAR-8 ovarian, 34.2%. The growth was 66.5% in the test with OVCAR-5 ovarian; 48% with OVCAR-4 ovarian; 23.8% in the test on SK-OV-3 ovarian; 52.3% with IGROV1 ovarian; 7.08% (active) with OVCAR-3 ovarian.

Consider `NCCNc1nc(Nc2ccc(-c3nc4ccccc4[nH]3)cc2)c2cn[nH]c2n1`, for which the growth was 75% in the test on SK-MEL-2 melanoma; 88.9% in the test with EKVX NSCLC; 76.7% with UO-31 renal; 105% with TK-10 renal; 91.9% with ACHN renal; 91.5% in the test on CAKI-1 renal. For the same molecule, the growth in the test on A498 renal is 115%; in the test with CCRF-CEM leukemia it was -3.49% (active); in the test on MOLT-4 leukemia, 8.24% (active); with SR leukemia, -3.8% (active); in the test on RPMI-8226 leukemia, -11.7% (active); in the test on OVCAR-8 ovarian, 43.9%. The growth with OVCAR-5 ovarian was 125%; in the test on OVCAR-4 ovarian, 88.4%; in the test on SK-OV-3 ovarian, 111%; with IGROV1 ovarian it was 97.6%; in the test with OVCAR-3 ovarian it was 83.9%; with HS 578T breast, 41.8%. Moreover, in the test on NCI/ADR-RES ovarian, the growth is 94.9%.

As to `COc1nc2c(c(=O)n1C)CN(Cc1ccccc1)C=N2`, the growth with SK-MEL-2 melanoma is 106%; with EKVX NSCLC, 111%; in the test with SN12C renal it was 116%; in the test on UO-31 renal, 77.3%; in the test with ACHN renal, 106%; in the test on CAKI-1 renal, 98.1%. For the same molecule, the growth is 131% in the test with A498 renal; 103% in the test with CCRF-CEM leukemia; 105% in the test with MOLT-4 leukemia; 98.7% in the test on SR leukemia; 86.6% in the test on RPMI-8226 leukemia; 96.7% in the test with OVCAR-8 ovarian. For the same molecule, the growth is 105% in the test on OVCAR-5 ovarian; 116% in the test with OVCAR-4 ovarian; 87.3% with SK-OV-3 ovarian; 93.7% in the test with IGROV1 ovarian; 105% with OVCAR-3 ovarian; 113% in the test on NCI/ADR-RES ovarian.

For the molecule `Cc1ccc(NC(=O)C2CCC(CN3CCN(C)CC3)CC2)cc1Nc1nccc(-c2cccnc2)n1` (centres undefined), the growth in the test with SK-MEL-2 melanoma is 112%; with EKVX NSCLC, 97.6%; in the test on SN12C renal, 91.9%; in the test on UO-31 renal, 83.3%; in the test on ACHN renal, 94.9%; in the test with CAKI-1 renal, 95.5%. For the same molecule, the growth was 89.6% with A498 renal; 109% in the test on CCRF-CEM leukemia; 89.8% in the test with MOLT-4 leukemia; 90.9% in the test with SR leukemia; 96.6% in the test with RPMI-8226 leukemia; 111% in the test on OVCAR-8 ovarian. In addition, the growth with OVCAR-4 ovarian is 108%; in the test on SK-OV-3 ovarian, 110%; in the test with IGROV1 ovarian it was 110%; in the test on OVCAR-3 ovarian, 103%.

With `O=C(Oc1cccnc1)c1ccsc1Nc1ccnc(C(F)(F)F)c1`, the growth in the test on SK-MEL-2 melanoma was 72.6%; in the test with EKVX NSCLC, 110%; with SN12C renal it was 55.2%; in the test on UO-31 renal, 91.6%; with ACHN renal it was 107%; with CAKI-1 renal, 72.7%. The growth was 104% with A498 renal; 23.7% with CCRF-CEM leukemia; 8.64% (active) with MOLT-4 leukemia; 17.6% in the test on SR leukemia; 27.6% with RPMI-8226 leukemia; 84% with OVCAR-8 ovarian. For the same molecule, the growth is 60.2% in the test with OVCAR-4 ovarian; 88.2% in the test on SK-OV-3 ovarian; 35.9% with IGROV1 ovarian; 100% in the test with OVCAR-3 ovarian; 109% in the test on HS 578T breast; 60.4% in the test on NCI/ADR-RES ovarian.

With `Cc1ccc(/C=C2\SC(=S)N(CC(=O)NCCCN3CCOCC3)C2=O)cc1`, the growth is 107% with SK-MEL-2 melanoma; 93.7% with EKVX NSCLC; 92.1% with SN12C renal; 83.9% with UO-31 renal; 90.5% in the test with ACHN renal; 89.4% in the test on CAKI-1 renal. The growth with A498 renal is 96.1%; in the test with CCRF-CEM leukemia it was 104%; in the test on MOLT-4 leukemia, 101%; with SR leukemia it was 97.2%; with RPMI-8226 leukemia it was 95.9%; with OVCAR-8 ovarian, 96.4%. The growth with OVCAR-5 ovarian was 101%; in the test with OVCAR-4 ovarian it was 91.3%; in the test with SK-OV-3 ovarian it was 82.7%; in the test with IGROV1 ovarian it was 107%; in the test with OVCAR-3 ovarian it was 102%; with HS 578T breast, 87.4%. Moreover, in the test with NCI/ADR-RES ovarian, the growth is 96.5%.
